Rows were chosen to be rich in hits. Some 0.95% of all compounds tested hit in one or more screens of this group.
Resorufin autofl = resorufin region autofluorescence; Compound fluorescence, resorufin region 547/598 nm, buffer; active compounds read high; max dye-equivalent concentration, M; 59,000 compounds, 0.04% hits; AID 588
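Compounds in 100 mM Tris buffer, pH 8.0, incubated 15 min at room temperature, then read with 547 nm excitation and 598 nm emission filters. Fluorescence was converted to dye-equivalent concentration using an on-plate six-point resorufin standard curve.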
A488 autofl = compound fluoresces in the A488 spectral region | AID 591 | compound autofluorescence, A488 spectral region, dye equivalency; Compound Type: qHTS ECL - MLSMR | 59,000 compounds, 0.1% hits | max dye equivalency, M
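Autofluorescence read at ex 480/em 540 nm after 15 min RT in 100 mM Tris pH 8.0; compound signal normalized to A488 standard series on each plate, reported as dye-equivalent concentration at each test concentration.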
Texas Red fluor = Texas Red region autofluorescence | Compound fluorescence, Texas Red channel, 547/618 nm; active compounds read high | max dye-equivalent concentration, M | 59,000 compounds, 0.06% hits; in the data active means max dye-equivalent concentration above about 10 nM; inconclusive means between about 1.1 nM and that limit
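Pin-transferred compounds and Texas Red standards go into 100 mM Tris buffer, pH 8.0. After 15 min at room temperature, plates are imaged with 547/618 nm filters. Each value is a dye-equivalent concentration derived from the per-plate dye curve.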
A647 fluor = A647 region autofluorescence; max dye-equivalent concentration, M; 59,000 tested, under 10 active; Compound fluorescence, A647 channel (570/671 nm), Tris buffer
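Buffer was dispensed, compounds and Alexa 647 standards were pin-transferred, and plates sat 15 min at room temperature. Intensity at 570/671 nm was then converted to dye-equivalent concentration using the plate's A647 standard curve.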
Fluorescein fluor = compound fluoresces in the fluorescein spectral region. 59,000 compounds, 0.91% hits. max fluorescein-equivalent concentration, M. AID 593. Compound autofluorescence, 480/540 nm, fluorescein-equivalent; active compounds read high; in the data active means max fluorescein-equivalent concentration above about 10 nM; inconclusive means between about 1.1 nM and that limit
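Values reflect compound autofluorescence, normalized to fluorescein on the same plate and reported at each tested concentration. Conditions: 100 mM Tris pH 8.0, room temperature, 15 min, excitation 480 nm, emission 540 nm.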
Rhodamine autofl = compound fluoresces in the rhodamine spectral region | 59,000 compounds, 0.05% hits | Rhodamine-region fluorescence, 547/598 nm, Tris buffer; active compounds read high | max dye-equivalent concentration, M; in the data active means max dye-equivalent concentration above about 11 nM; inconclusive means between about 1.1 nM and that limit
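Intrinsic compound fluorescence, ex 547 / em 598 nm, CCD imager. Tris 100 mM pH 8.0; 15 min RT. Output = rhodamine dye-equivalent concentration at each compound concentration.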
Numbers stand for hits; i = inactive; ? = inconclusive; ! = not active in a repeat. Unless noted, how the calls were made is not given here.

SMILES	Resorufin autofl	A488 autofl	Texas Red fluor	A647 fluor	Fluorescein fluor	Rhodamine autofl
COCCn1c(=O)c(-c2ccc(OC)cc2)nc2cnc(Nc3cccc(OC)c3)nc21	i	i	i	i	1e-08M	i
CCCn1c(=C(C#N)C#N)s/c(=C2\C=Cc3ccccc3N2CC)c1=O	?	i	?	i	2.1e-08M	?
CC1(C)S[C@@H]2[C@H](NC(=O)COc3ccccc3)C(=O)N2[C@H]1C(=O)O (tested in a mixture with another compound)	i	i	i	i	1.9e-08M	i
CCOC(=O)c1cnc(-n2nc(C)cc2C)nc1NC1CCCCC1	i	i	i	i	?	i
CN1C[C@H](C(=O)N[C@]2(C)O[C@@]3(O)[C@H]4CCCN4C(=O)[C@@H](Cc4ccccc4)N3C2=O)C[C@H]2c3cccc4[nH]cc(c34)C[C@@H]21	i	i	i	i	?	i
CCCCCCNC(=O)C(C#N)c1nc2ccccc2nc1N1CCOCC1 (configuration not stated)	i	3.02e-08M	i	i	4.12e-07M	i
CC(C)(C)OC(=O)N1CC=C2C(C#N)=C(N)C(C#N)(C#N)C(c3cccs3)C2C1 (configuration not stated)	i	i	i	i	1.8e-08M	i
CCCC[S@@](=N)(=O)CC[C@@H](N)C(=O)O	i	i	i	i	?	i
CCCCCCOC(=O)C(C#N)c1nc2ccccc2nc1N1CCOCC1 (configuration not stated)	i	i	i	i	?	i
CCCCCNC(=O)C(C#N)c1nc2ccccc2nc1N1CCCC1 (configuration not stated)	i	2.89e-08M	i	i	5.52e-07M	i
O=[n+]1c2c(n([O-])c3cc(F)ccc31)CCCC2	i	i	i	i	i	i
Ic1ccc2c(c1)N(c1ccccc1)c1cc(Nc3ccc4nc5ccc(I)cc5[n+](-c5ccccc5)c4c3)ccc1N2	i	i	i	i	i	i
Cc1cccc(-c2c3c(=O)n(C)c(=O)n(C)c3c3cccnn23)c1	i	i	i	i	1.06e-08M	i
Cc1cccc(-c2c3c(=O)n(C)c(=O)n(C)c3c3c(C)cc(C)nn23)c1	i	i	i	i	?	i
CN1[C@@H]2CC(OC(=O)[C@@H](CO)c3ccccc3)C[C@@H]1[C@H]1O[C@H]12 (some centres not stated)	i	i	i	i	?	i
COc1[nH]c(/N=C/c2ccccc2)c(C#N)c1C#N	?	?	?	i	3.6e-08M	?
Cn1ccnc1Sc1nc2ccccc2nc1NS(=O)(=O)c1ccccc1	i	i	i	i	1.1e-08M	i
CCSC1=NC(=O)/C(=C2/C=Cc3ccccc3N2CC)S1	i	i	i	i	?	i
COc1ccc(C2C3=C(CC(C)(C)CC3=O)Nc3c2c(=O)[nH]c(=O)n3Cc2ccccc2)cc1OC (configuration not stated)	i	i	i	i	1.1e-08M	i
CC(=O)OCC(=O)[C@@]1(O)CC[C@@H]2[C@@H]3CCC4=CC(=O)CC[C@@]4(C)[C@H]3C(=O)C[C@]21C	i	i	?	i	i	i
O=S(=O)(CCn1cccc1)CCn1cccc1	i	i	i	i	1e-08M	i
CC1(C)S[C@@H]2[C@H](NC(=O)C(N)c3ccccc3)C(=O)N2[C@H]1C(=O)O (some centres not stated)	i	i	i	i	?	i
CN1/C(=C\C(=O)COC(=O)Cn2nnc(-c3ccccc3)n2)C(C)(C)c2ccccc21	?	i	2.2e-08M	i	?	?
CCOC(=O)c1c(C)oc2c1c(/C=N/c1ccccn1)c(O)c1ccccc12	i	i	i	i	2.15e-08M	i
COCCn1c(=O)c(C)nc2cnc(Nc3cccc(OC)c3)nc21	i	i	i	i	i	i
SMILES	Resorufin autofl	A488 autofl	Texas Red fluor	A647 fluor	Fluorescein fluor	Rhodamine autofl
CC(C)C[C@H](NC(=O)[C@@H](NC(=O)N[C@@H](Cc1ccccc1)C(=O)O)[C@H]1CCN=C(N)N1)C(=O)N[C@H](C=O)Cc1ccccc1	i	i	i	i	?	i
CCOC(=O)CSc1nnc(N)s1	i	i	?	i	?	i
c1ccc(Cn2nnc3c(NCCN4CCOCC4)ncnc32)cc1	i	i	i	i	i	i
CC(=O)NCCN=C(C)c1sc2ccccc2c1O	i	i	?	i	?	i
CCCCCCNC(=O)C(C#N)c1nc2ccccc2nc1N1CCCC1 (configuration not stated)	i	4.11e-08M	i	i	8.01e-07M	i
CN1CCc2c(cc(O)c(O)c2Cl)[C@H](c2cccc(Cl)c2)C1	i	i	i	i	?	i
COc1cccc2c1C(=O)c1c(O)c3c(c(O)c1C2=O)C[C@@](O)(C(=O)CO)C[C@@H]3O[C@H]1C[C@H](N)[C@H](O)[C@H](C)O1	7.6e-08M	1.3e-08M	8.3e-08M	i	2.9e-07M	8.7e-08M
Cc1sccc1C1C(C#N)=C(N)SC(N)=C1C#N	i	i	i	i	1.2e-08M	i
Nc1cc(-c2ccncc2)c[nH]c1=O	i	i	i	i	1.08e-08M	i
COc1ccc(-c2coc3ccc(O[C@@H]4O[C@@H](COC(C)=O)[C@@H](OC(C)=O)[C@@H](OC(C)=O)[C@H]4OC(C)=O)cc3c2=O)cc1	i	i	i	i	i	i
Cc1csc(NC(=O)c2sc3nc(-c4cccs4)ccc3c2N)n1	i	i	i	i	1.4e-08M	i
C[C@@H](Cc1ccccc1)Nc1ncnc2c1ncn2[C@@H]1O[C@@H](CO)[C@H](O)[C@@H]1O	i	i	i	i	?	i
C=CCn1c(=O)/c(=C/c2ccc(C)o2)s/c1=C(/C#N)C(=O)c1ccccc1	i	?	i	i	9.9e-08M	i
CN1C(C(=O)Nc2ccccn2)=C(O)c2ccccc2S1(=O)=O	i	i	i	i	1.2e-08M!	i
CC(C)COc1nc2ccccc2nc1C(C#N)C(=O)NC1CCCCC1 (configuration not stated)	i	?	i	i	7.3e-08M	i
CCOC(=O)c1ccc(N2C(=O)C3C(C2=O)C(C(=O)c2ccc(Cl)cc2)N2CCCC32)cc1 (configuration not stated)	i	?	i	i	5.6e-08M	i
C[C@@H]1c2ccccc2Cn2cc3c(c21)C(=O)c1cccc(OP(=O)(O)OCc2ccccc2)c1C3=O	i	?	i	i	8.6e-08M	i
O=C1CCN2C=Nc3cccc4ccc1c2c34	i	1.5e-07M	i	i	2.8e-06M	i
CC(=O)[C@@]1(O)CC[C@@H]2[C@@H]3CCC4=CC(=O)CC[C@@]4(C)[C@H]3CC[C@]21C	i	i	?	i	i	i
COCCCNC(=O)C(C#N)c1nc2ccccc2nc1N1CCCC1 (configuration not stated)	i	?	i	i	6.6e-08M	i
CCN1C(=S)SC(=O)C1=C1C=C(C)N(Cc2ccco2)C(C)=C1	i	i	?	i	?	i
O=S(=O)(NCCNC/C=C\c1ccc(Br)cc1)c1cccc2cnccc12	i	i	i	i	?	i
C[C@@H]1O[C@H](O[C@@H]2[C@@H](Oc3cc(O)c4c(c3)O[C@H](c3ccc(O)cc3)CC4=O)O[C@@H](CO)[C@@H](O)[C@H]2O)[C@@H](O)[C@H](O)[C@@H]1O	i	i	i	i	?	i

Screens as filed in PubChem BioAssay.
